Measurements from PubChem BioAssay (EPA / NIEHS).
Records with an inconclusive call do not appear. Active and inactive are the calls of the source. How the source made its calls, unless noted: active means hit-call score of the fitted dose curve at least 0.9, where 1 is the maximum; inactive means score below 0.9.

How the values were obtained:
[1] = ATG_TAL_CIS: Attagene CIS-FACTORIAL HepG2 Assay for human TAL Basal Promoter (AID 2282966); settings: HepG2 Attagene cis-factorial TAL promoter reporter; actives raise or lower the signal;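 further: background control endpoint measuring basal TAL promoter reporter mRNA not a specific factor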
Summary of the method: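 Transiently transfected HepG2 (cis-regulated reporter units), 24 h treatment, mRNA read by fluorescent CE after RT-PCR; bidirectional fit, DMSO baseline.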

[2] = ATG_TGFb_CIS: Attagene CIS-FACTORIAL HepG2 Assay for human Transforming Growth Factor (TGF) (AID 2282967); settings: HepG2 Attagene CIS TGFb reporter, mRNA transcription; actives raise or lower the signal
Summary of the method: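 HepG2 cells transiently transfected with cis-promoter-driven multiple reporter units measure endogenous TF activity; reporter mRNA quantified at 24 h by RT-PCR, FAM labeling, HpaI digestion and capillary electrophoresis. Bidirectional fit vs DMSO.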

[3] = ATG_VDRE_CIS: Attagene CIS-FACTORIAL HepG2 Assay for human Vitamin D Receptor Element (VDRE) (AID 2282968); settings: HepG2 VDRE cis-reporter transcription, actives raise or lower the signal
Summary of the method: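 Readout is VDRE-driven reporter mRNA reflecting endogenous factor activity in human HepG2 cells, sampled 24 h post-dose. Quantification used labelled RT-PCR products separated by capillary electrophoresis; bidirectional analysis relative to DMSO.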

[4] = target: Nuclear receptor subfamily 1 group I member 3 (Homo sapiens) (UniProt Q14994); experiment: ATG_CAR_TRANS: Attagene TRANS-FACTORIAL HepG2 Assay for human Constitutive Androstane Receptor (CAR) (AID 2282969; active means hit-call score of the fitted dose curve at least 0.9, where 1 is the maximum;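 further: activators raise reporter mRNA above DMSO so AC50 marks induction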); settings: HepG2 Attagene TRANS-FACTORIAL CAR reporter
Summary of the method: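 Signal is reporter mRNA induction relative to DMSO, measured 24 h after dosing by RT-PCR with fluorescent primer extension and capillary electrophoresis. Human HepG2 liver cells carried transiently transfected chimeric NR-Gal4/GAL4-UAS reporter constructs.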

[5] = target: Steroid hormone receptor ERR1 (Homo sapiens) (UniProt P11474); experiment: ATG_ERRa_TRANS: Attagene TRANS-FACTORIAL HepG2 Assay for human Estrogen-Related Receptor alpha (ERRa) (AID 2282971; active means hit-call score of the fitted dose curve at least 0.9, where 1 is the maximum); settings: HepG2 Attagene TRANS reporter, ERRa transactivation
Summary of the method: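 HepG2 cells transiently transfected with multiplexed GAL4-UAS reporter units reading chimeric ERRa-Gal4 activity; 24 h compound exposure. Reporter mRNA measured by RT-PCR, 6-FAM labelling, HpaI digest and capillary electrophoresis; gain of signal fitted versus DMSO baseline.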

[6] = target: X-box-binding protein 1 (Homo sapiens) (UniProt P17861); experiment: ATG_Xbp1_CIS: Attagene CIS-FACTORIAL HepG2 Assay for human X-box Binding Protein 1 (XBP1) (AID 2282972); settings: HepG2 XBP1 cis-element reporter, Attagene multiplex; actives raise or lower the signal
Summary of the method: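 Multiplexed cis-reporter readout in transfected HepG2 liver cells. Exposure lasted 24 hours. Activity in either direction was fitted against DMSO as negative control and baseline.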

[7] = ATG_M_19_TRANS: Attagene TRANS-FACTORIAL HepG2 Assay for M19 Transcription Factor (Internal Marker) (AID 2282974; active means hit-call score of the fitted dose curve at least 0.9, where 1 is the maximum); settings: HepG2 Attagene TRANS-FACTORIAL M19 internal marker reporter
Summary of the method: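 Measured here: internal-marker reporter transcript from HepG2 cells transfected with MRTUs, harvested at 24 h. cDNA PCR products were 6-FAM labelled by primer extension, cut with HpaI for 2 h at 37 C, and resolved by CE.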

[8] = ATG_GAL4_TRANS: Attagene TRANS-FACTORIAL HepG2 Assay for GAL4 (Internal Marker) (AID 2282976; active means hit-call score of the fitted dose curve at least 0.9, where 1 is the maximum); settings: HepG2 Attagene TRANS GAL4 internal marker reporter
Summary of the method: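 HepG2 cells transiently transfected with multiplexed GAL4-UAS reporter constructs were dosed for 24 h. Reporter mRNA was measured by RT-PCR, 6-FAM primer extension, HpaI digestion and capillary electrophoresis, and gain of signal was fitted relative to DMSO.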

[9] = target: Estrogen receptor (Homo sapiens) (UniProt P03372); experiment: ATG_ERa_TRANS: Attagene TRANS-FACTORIAL HepG2 Assay for human Estrogen Receptor alpha (ERa) (AID 2282970; active means hit-call score of the fitted dose curve at least 0.9, where 1 is the maximum); settings: HepG2 Attagene TRANS ERa GAL4 reporter, mRNA
Summary of the method: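 One of 30 multiplexed endpoints from a HepG2 TRANS system, this one reports ERa-Gal4-driven reporter mRNA. Transcripts were quantified 24 hours post-dosing by fluorescent RT-PCR and capillary electrophoresis, with activity scored as induction over DMSO.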

[10] = target: Estrogen-related receptor gamma (Homo sapiens) (UniProt P62508); experiment: ATG_ERRg_TRANS: Attagene TRANS-FACTORIAL HepG2 Assay for human Estrogen-Related Receptor gamma (ERRg) (AID 2282977; active means hit-call score of the fitted dose curve at least 0.9, where 1 is the maximum;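 further: hits increase reporter signal over DMSO so potencies reflect activators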); settings: HepG2 Attagene TRANS reporter, ERRg transactivation
Summary of the method: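 Induction of reporter transcripts through a chimeric NR-Gal4 protein is quantified in transfected human HepG2 liver cells after 24 h chemical exposure, using RT-PCR with capillary electrophoresis detection and DMSO as baseline.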

Sequence of Nuclear receptor subfamily 1 group I member 3 (Homo sapiens) (Q14994 whole entry, looked up, the tested form may be a part): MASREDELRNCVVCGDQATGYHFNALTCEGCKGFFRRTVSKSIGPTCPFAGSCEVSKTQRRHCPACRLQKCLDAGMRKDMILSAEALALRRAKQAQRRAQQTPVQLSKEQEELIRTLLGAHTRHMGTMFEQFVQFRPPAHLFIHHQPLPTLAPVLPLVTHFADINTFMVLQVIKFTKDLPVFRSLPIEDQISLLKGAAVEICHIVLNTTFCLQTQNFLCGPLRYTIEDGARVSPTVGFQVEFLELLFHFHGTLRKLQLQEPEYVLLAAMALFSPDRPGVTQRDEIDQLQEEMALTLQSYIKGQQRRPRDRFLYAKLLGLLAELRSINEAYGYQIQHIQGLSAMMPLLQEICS
Sequence of Estrogen-related receptor gamma (Homo sapiens) (P62508 whole entry, looked up, the tested form may be a part): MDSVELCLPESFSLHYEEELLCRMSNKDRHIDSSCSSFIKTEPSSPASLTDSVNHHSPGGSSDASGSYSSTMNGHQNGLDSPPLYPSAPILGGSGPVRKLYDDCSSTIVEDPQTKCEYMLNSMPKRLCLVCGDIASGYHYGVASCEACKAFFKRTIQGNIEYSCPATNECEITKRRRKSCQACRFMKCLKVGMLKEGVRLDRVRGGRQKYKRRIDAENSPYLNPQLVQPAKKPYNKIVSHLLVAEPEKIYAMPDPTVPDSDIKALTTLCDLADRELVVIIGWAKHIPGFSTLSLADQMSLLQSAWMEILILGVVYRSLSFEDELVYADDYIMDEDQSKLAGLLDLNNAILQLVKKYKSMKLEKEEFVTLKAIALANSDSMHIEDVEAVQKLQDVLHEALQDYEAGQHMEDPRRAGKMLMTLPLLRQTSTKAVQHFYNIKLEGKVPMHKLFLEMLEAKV
Sequence of X-box-binding protein 1 (Homo sapiens) (P17861 whole entry, looked up): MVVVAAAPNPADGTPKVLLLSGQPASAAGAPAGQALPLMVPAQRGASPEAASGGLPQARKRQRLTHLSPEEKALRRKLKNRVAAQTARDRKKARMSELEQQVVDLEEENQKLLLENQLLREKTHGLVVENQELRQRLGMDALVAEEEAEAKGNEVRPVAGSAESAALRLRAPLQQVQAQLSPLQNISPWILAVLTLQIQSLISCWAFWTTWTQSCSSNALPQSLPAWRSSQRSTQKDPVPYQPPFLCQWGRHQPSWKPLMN
Sequence of Estrogen receptor (Homo sapiens) (P03372 whole entry, looked up, the tested form may be a part): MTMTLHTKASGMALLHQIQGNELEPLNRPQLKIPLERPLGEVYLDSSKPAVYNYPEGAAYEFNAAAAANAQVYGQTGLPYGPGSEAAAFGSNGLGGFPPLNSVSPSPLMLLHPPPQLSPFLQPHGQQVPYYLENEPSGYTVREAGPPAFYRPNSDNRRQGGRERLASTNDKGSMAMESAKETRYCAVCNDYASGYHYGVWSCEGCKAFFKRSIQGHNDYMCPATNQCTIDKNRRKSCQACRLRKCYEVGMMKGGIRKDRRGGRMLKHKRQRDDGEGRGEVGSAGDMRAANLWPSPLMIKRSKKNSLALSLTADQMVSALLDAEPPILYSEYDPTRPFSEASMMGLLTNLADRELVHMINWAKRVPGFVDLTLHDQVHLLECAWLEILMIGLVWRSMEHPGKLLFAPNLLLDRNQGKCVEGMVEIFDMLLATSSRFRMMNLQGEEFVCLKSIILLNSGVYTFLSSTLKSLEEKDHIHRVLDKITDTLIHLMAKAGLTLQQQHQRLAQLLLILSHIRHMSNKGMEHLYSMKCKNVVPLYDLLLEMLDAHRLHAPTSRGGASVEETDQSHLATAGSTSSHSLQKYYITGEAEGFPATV
Sequence of Steroid hormone receptor ERR1 (Homo sapiens) (P11474 whole entry, looked up, the tested form may be a part): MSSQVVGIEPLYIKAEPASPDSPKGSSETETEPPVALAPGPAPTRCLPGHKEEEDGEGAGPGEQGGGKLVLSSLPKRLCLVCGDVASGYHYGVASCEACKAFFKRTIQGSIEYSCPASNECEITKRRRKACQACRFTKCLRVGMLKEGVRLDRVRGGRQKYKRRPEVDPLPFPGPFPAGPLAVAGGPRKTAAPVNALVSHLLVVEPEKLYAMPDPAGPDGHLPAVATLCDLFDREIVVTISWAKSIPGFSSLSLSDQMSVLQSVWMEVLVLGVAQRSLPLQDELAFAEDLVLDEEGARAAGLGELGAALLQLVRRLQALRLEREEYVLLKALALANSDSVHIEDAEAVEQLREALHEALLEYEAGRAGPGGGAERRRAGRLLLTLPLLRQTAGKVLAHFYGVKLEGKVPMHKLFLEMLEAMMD

SMILES	outcome [1]	outcome [2]	outcome [3]	outcome [4]	outcome [5]	outcome [6]	outcome [7]	outcome [8]	outcome [9]	AC50 [2]	outcome [10]	AC50 [3]	AC50 [1]	AC50 [9]	AC50 [6]
CNC[C@H](O)c1cccc(O)c1	inactive	inactive	inactive	inactive	inactive	inactive	inactive	inactive	–	–	–	–	–	–	–
CC(C)(C)NC(N)=O	inactive	inactive	inactive	inactive	–	inactive	–	inactive	inactive	–	–	–	–	–	–
CCCCCC(=O)OCCc1ccccc1	inactive	inactive	inactive	inactive	inactive	inactive	–	–	inactive	–	–	–	–	–	–
CCCCCCCCCOC(C)=O	inactive	inactive	inactive	inactive	–	inactive	inactive	inactive	inactive	–	–	–	–	–	–
CC(C)c1ccc(C(C)C)cc1	inactive	–	inactive	inactive	–	inactive	inactive	–	inactive	171 µM (active)	–	–	–	–	–
Cc1ncc([N+](=O)[O-])n1C	inactive	inactive	inactive	inactive	–	inactive	inactive	inactive	inactive	–	inactive	–	–	–	–
C=C(C)C(=O)Nc1ccc(Cl)c(Cl)c1	inactive	inactive	–	inactive	–	inactive	inactive	inactive	inactive	–	–	20.6 µM (active)	–	–	–
O=C1OC2(c3cc(Br)c(O)c(Br)c3Oc3c2cc(Br)c(O)c3Br)c2c(Cl)c(Cl)c(Cl)c(Cl)c21	–	–	–	inactive	inactive	inactive	inactive	inactive	inactive	58.4 µM (active)	inactive	16.4 µM (active)	26.1 µM (active)	–	–
CCc1c(C)cc(N)c(CC)c1N	inactive	inactive	inactive	inactive	inactive	inactive	inactive	inactive	inactive	–	inactive	–	–	–	–
O=C1c2ccccc2C(=O)N1SC1CCCCC1	–	–	inactive	inactive	–	–	inactive	inactive	–	144 µM (active)	–	–	60.1 µM (active)	46 µM (active)	26.5 µM (active)
Clc1cccc(Cl)n1	inactive	inactive	inactive	inactive	–	inactive	inactive	inactive	inactive	–	inactive	–	–	–	–
NNc1nc(-c2ccc(N)cc2)cs1	inactive	inactive	inactive	inactive	–	inactive	inactive	–	inactive	–	inactive	–	–	–	–
NC(=O)c1ccccc1Cl	inactive	inactive	–	inactive	inactive	–	inactive	–	inactive	–	inactive	63.3 µM (active)	–	–	62.6 µM (active)
OCCOc1cccc(OCCO)c1	inactive	inactive	inactive	inactive	inactive	inactive	inactive	inactive	–	–	inactive	–	–	–	–
CCCCc1ccc(N)cc1	inactive	inactive	inactive	inactive	–	inactive	–	–	–	–	–	–	–	12.8 µM (active)	–
CCOC(=S)SSC(=S)OCC	inactive	inactive	inactive	inactive	–	inactive	inactive	–	inactive	–	–	–	–	–	–
O=P(c1ccccc1)(c1ccccc1)c1ccccc1	inactive	inactive	–	inactive	–	inactive	–	–	inactive	–	–	13.1 µM (active)	–	–	–
Cc1ccc2sc3cccc(C)c3c2c1	inactive	inactive	inactive	inactive	–	inactive	–	–	inactive	–	–	–	–	–	–
CC1=CCC2C(C1)C2(C)C (stereo not given)	inactive	inactive	inactive	inactive	–	inactive	–	–	–	–	–	–	–	77.3 µM (active)	–
Nc1ccc(F)c([N+](=O)[O-])c1	inactive	inactive	inactive	inactive	–	inactive	inactive	inactive	inactive	–	inactive	–	–	–	–
Clc1sc(Cl)c(Cl)c1Cl	inactive	inactive	inactive	inactive	–	inactive	inactive	inactive	inactive	–	–	–	–	–	–
Cc1ccc(Nc2ccc(O)c3c2C(=O)c2ccccc2C3=O)cc1	inactive	inactive	inactive	inactive	–	inactive	inactive	–	inactive	–	–	–	–	–	–
CC(C)c1cccc(O)c1	inactive	inactive	inactive	inactive	inactive	inactive	inactive	–	–	–	inactive	–	–	71.2 µM (active)	–
NCCNCCN	inactive	inactive	inactive	inactive	inactive	inactive	inactive	inactive	–	–	–	–	–	–	–
COC(=O)OC	inactive	inactive	inactive	inactive	inactive	inactive	inactive	inactive	–	–	inactive	–	–	–	–
COC(=O)c1ccc(C)cc1	inactive	inactive	inactive	inactive	–	inactive	–	inactive	inactive	–	–	–	–	–	–
